Measured values as given in PubChem BioAssay.
Active and inactive are the calls of the source.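 The calls were made as follows, unless noted: active = visual image review flags a hit and inhibition of aggregation exceeds 20%; inconclusive = visual hit but inhibition at or below 20%; inactive = no hit on visual image review.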

Tests used:
[1] = inhibitors of TNFa-induced NFkB p65 translocation, primary screen, imaging, HUVEC, MLSMR starter and 10KST1 sets (AID 438;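 active = inhibition above 20% together with a positive visual image hit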;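 also: compound added about 3h40 before a 20 min TNFalpha stimulation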;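 as to inhibition: signal is the nuclear over cytoplasmic p65 intensity ratio per well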); settings: HUVEC TNFa-induced p65 nuclear translocation; cell count: measured here: nuclei count (cytotoxicity indicator), at 2.08 µM; inhibition: at 2 µM, stronger effect = higher value, 0% TNFa-plus-vehicle, 100% no-TNFa wells
[2] = reduction of polyQ htt aggregates in cells – imaging, exon1htt(103Q)mCFP cells, high-content imaging, primary screen (AID 483); settings: exon1htt(103Q)mCFP cell line, aggregate imaging, at 2 µM; inhibition of aggregation: stronger effect = higher value; nuclei count: measured here: cell count, toxicity;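 also: compound exposure lasted 3 days before fixation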;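 as to nuclei count: percent of the per-plate median nuclei count of sample wells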
[3] = endothelial E-selectin expression blockers – imaging, HUVEC, immunofluorescence, MLSMR starter and 10KST1 sets, primary screen (AID 487;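 active = visually confirmed hit in the image check and inhibition above 20%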;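 as to inhibition: signal is fraction of cell area covered by stained E-selectin grains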;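 as to nuclei count: 100% = median nuclei count of all wells on the same plate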); settings: HUVEC TNFalpha-induced E-selectin immunofluorescence imaging, at 2 µM; inhibition: stronger effect = higher value; nuclei count: measured here: cell number, toxicity
[4] = molecular target: Voltage-gated potassium channel subunit beta-2 (Rattus norvegicus) (UniProt P62483); assay: inhibitors of rat Kvbeta2 reductase activity – biochemical, NADPH fluorescence, primary screen (AID 622;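 active = fluorescence slope higher than the sample average by over 3 SD, cut at about -0.22 in these data, passing the limit was not always enough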;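 also: slope of raw intensity against log time taken from 70 to 1610 s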); settings: recombinant KvBeta, 4-cyanobenzaldehyde reduction, at 10 µM, stronger effect = higher value
Sequence of Voltage-gated potassium channel subunit beta-2 (Rattus norvegicus) (P62483 whole entry, looked up): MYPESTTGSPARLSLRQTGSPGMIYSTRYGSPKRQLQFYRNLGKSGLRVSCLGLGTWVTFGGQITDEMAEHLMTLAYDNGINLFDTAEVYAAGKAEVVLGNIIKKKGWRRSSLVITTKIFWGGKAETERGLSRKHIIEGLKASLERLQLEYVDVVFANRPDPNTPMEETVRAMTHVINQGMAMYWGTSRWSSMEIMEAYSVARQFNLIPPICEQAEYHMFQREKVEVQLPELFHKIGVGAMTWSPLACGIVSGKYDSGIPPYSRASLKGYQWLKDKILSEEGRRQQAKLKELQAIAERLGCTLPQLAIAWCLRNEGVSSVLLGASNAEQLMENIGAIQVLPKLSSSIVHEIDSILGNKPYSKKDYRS

[5] = molecular target: Voltage-gated potassium channel subunit beta-2 (Rattus norvegicus) (UniProt P62483); assay: enhancers of rat Kvbeta2 NADPH turnover – biochemical, NADPH fluorescence, primary screen (AID 623;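 active = NADPH fluorescence slope more negative than the mean of all samples by about 3 SD, 99.7% confidence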;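 also: fluorescence intensity change per second fitted from 20 to 320 s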); settings: Recombinant KvBeta, NADPH fluorescence decrease slope, 10 min; at 10 µM; stronger effect = lower value
[6] = molecular target: Alpha-2C adrenergic receptor (Homo sapiens) (UniProt P18825); assay: compounds altering alpha2C-coupled GIRK flux – cell-based, HEK293 alpha2C/GIRK1/2, thallium flux, primary screen (AID 624;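 active = fluorescence slope after compound addition differing from the mean of all screened samples at 99.7% confidence, in either direction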;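 also: slope of fluorescence ratio to pre-addition baseline per second over 15 to 24 s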); settings: thallium flux BTC fluorescence, at 10 µM, actives lie on both sides
Sequence of Alpha-2C adrenergic receptor (Homo sapiens) (P18825 whole entry, looked up): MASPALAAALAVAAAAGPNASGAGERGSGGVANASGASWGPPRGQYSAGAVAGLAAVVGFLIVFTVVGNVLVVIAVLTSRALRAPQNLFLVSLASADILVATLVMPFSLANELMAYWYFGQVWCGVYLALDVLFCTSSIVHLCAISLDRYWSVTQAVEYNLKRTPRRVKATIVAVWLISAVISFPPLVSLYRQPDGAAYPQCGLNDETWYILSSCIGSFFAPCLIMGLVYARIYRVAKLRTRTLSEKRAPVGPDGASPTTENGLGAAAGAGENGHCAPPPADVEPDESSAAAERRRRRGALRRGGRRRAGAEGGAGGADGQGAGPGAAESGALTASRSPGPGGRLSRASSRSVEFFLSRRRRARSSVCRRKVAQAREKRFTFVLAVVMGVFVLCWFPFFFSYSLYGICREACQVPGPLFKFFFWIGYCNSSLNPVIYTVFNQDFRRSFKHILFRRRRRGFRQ

[7] = blockers of RIG-like receptor reporter activation – cell-based, Sendai virus stimulus, luciferase, 10K MLSCN set, TLR/RLR signaling modifier project, primary screen (AID 602276;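 active = inhibition at or above 50% at 10 µM; inactive = inhibition below 50%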;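 also: firefly luciferase from ISG56 promoter only with Renilla not read in this screen; 0% = Sendai virus plus DMSO and 100% = medium plus DMSO without virus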); settings: HEK293 RL24 IRF3 luciferase reporter, at 10 µM, stronger effect = higher value
[8] = TLR3 IRF3 reporter activation blockers – cell-based, poly I:C stimulus, luciferase, 10K MLSCN set, primary screen (AID 602277;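 active = inhibition of the reporter signal at or above 50%; inactive = inhibition below 50%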); settings: HEK293-TLR3 RL24 IRF3 luciferase reporter, at 10 µM, stronger effect = higher value

| Compound | cell count [1] | inhibition [1] | inhibition of aggregation [2] | nuclei count [2] [%] | inhibition [3] | nuclei count [3] [%] | fluorescence slope [4] | NADPH fluorescence slope [5] | slope [6] | inhibition [7] | inhibition [8] |
| --- | --- | --- | --- | --- | --- | --- | --- | --- | --- | --- | --- |
| CCCc1nnc(NC(=O)CCC(=O)N2CCN(CCOc3ccc(C)cc3)CC2)s1 | 480 | -5.6% (inactive) | -0.2% (inactive) | 89.5 | -2.3% (inactive) | 81.8 | -0.379 (inactive) | 6e-06 (inactive) | 0.0036 (inactive) | 0.418% (inactive) | 10.9% (inactive) |
| COc1ccc(S(=O)(=O)Nc2ccccc2OC)cc1C | 471 | -3.3% (inactive) | 0.3% (inactive) | 96.5 | -26.6% (inactive) | 110 | -0.459 (inactive) | 1.9e-05 (inactive) | 0.00608 (inactive) | 16.7% (inactive) | 27.5% (inactive) |
| CCCNS(=O)(=O)c1ccc(C(=O)NCC2CCCO2)cc1 (stereo not drawn) | 482 | 2.6% (inactive) | -16.7% (inactive) | 114 | -95.5% (inactive) | 114 | -0.529 (inactive) | -4.9e-05 (inactive) | 0.00794 (inactive) | 10.8% (inactive) | 20.7% (inactive) |
| O=C(CSc1nnc(-c2ccccc2)o1)N1CCN(c2ccccc2)CC1 | 220 | 12.5% (inactive) | -9.2% (inactive) | 88.7 | -98.1% (inactive) | 105 | -0.406 (inactive) | -3.6e-05 (inactive) | 0.0062 (inactive) | 5.38% (inactive) | 2.42% (inactive) |
| Cn1c(NC(=O)c2ccccc2NC(=O)C(C)(C)C)nc2ccccc21 | 704 | -3.2% (inactive) | 11.9% (inactive) | 98.3 | -10.7% (inactive) | 126 | -0.163 (active) | 5.8e-06 (inactive) | 0.00774 (inactive) | 1.78% (inactive) | -25.9% (inactive) |
| O=C1c2ccccc2S(=O)(=O)N1Cc1nnc(-c2ccccc2Br)o1 | 536 | -4.9% (inactive) | -9.2% (inactive) | 106 | 51.8% (active) | 99.5 | -0.488 (inactive) | -6e-05 (inactive) | 0.00709 (inactive) | 16.6% (inactive) | 20.8% (inactive) |
| CCCCCC1CC(CC(=O)O)C(=O)O1 (stereo not drawn) | 230 | -25.6% (inactive) | 20.9% (inactive) | 80.6 | -70.3% (inactive) | 126 | -0.4 (inactive) | -5.4e-05 (inactive) | 0.00366 (inactive) | 7.61% (inactive) | 23.6% (inactive) |
| CCOC(=O)C(NC(=O)c1ccc(OC)cc1)(N1CCOCC1)C(F)(F)F (stereo not drawn) | 551 | -0.5% (inactive) | -14.5% (inactive) | 108 | 29.4% (inactive) | 88.9 | -0.59 (inactive) | -4.2e-05 (inactive) | 0.00726 (inactive) | -14.4% (inactive) | -22.3% (inactive) |
